Records with an inconclusive call do not appear. Activity calls are given as the source filed them. How the source made its calls: active means hit-call score of the fitted dose curve at least 0.9, where 1 is the maximum; inconclusive means response in the unintended direction; inactive means score below 0.9.

Sequence of Estrogen receptor (Homo sapiens) (P03372 whole entry, looked up): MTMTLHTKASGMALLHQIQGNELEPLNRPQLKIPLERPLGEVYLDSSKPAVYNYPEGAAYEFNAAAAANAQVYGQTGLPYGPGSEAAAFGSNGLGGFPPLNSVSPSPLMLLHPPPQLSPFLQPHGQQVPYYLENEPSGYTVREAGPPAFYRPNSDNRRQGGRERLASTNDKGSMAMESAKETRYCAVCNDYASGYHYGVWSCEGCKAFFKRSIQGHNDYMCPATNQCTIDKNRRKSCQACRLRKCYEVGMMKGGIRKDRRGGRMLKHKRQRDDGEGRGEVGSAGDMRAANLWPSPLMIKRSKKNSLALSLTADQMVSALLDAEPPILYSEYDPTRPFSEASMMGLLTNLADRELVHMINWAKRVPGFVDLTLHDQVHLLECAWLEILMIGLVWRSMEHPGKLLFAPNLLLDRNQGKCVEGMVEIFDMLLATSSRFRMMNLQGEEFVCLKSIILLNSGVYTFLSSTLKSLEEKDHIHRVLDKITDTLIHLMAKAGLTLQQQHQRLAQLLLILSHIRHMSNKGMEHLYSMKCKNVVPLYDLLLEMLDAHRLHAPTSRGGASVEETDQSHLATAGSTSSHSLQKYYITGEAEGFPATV

This assay has as its target Estrogen receptor (Homo sapiens) (UniProt P03372). Description: NVS_NR_hER: NovaScreen (NVS) Nuclear Receptor Binding Assay for human Estrogen Receptor (ER) (AID 2283348). As to the method: NVS_NR_hER is a biochemical, single-readout assay that uses extracted gene-proteins from MCF7 in a cell-free assay. Measurements were taken 18 hours after chemical dosing in a 96-well plate.NVS_NR_hER is one of one assay component(s) measured or calculated from the NVS_NR_hER assay. It is designed to make measurements of radioligand binding, a form of binding reporter, as detected with scintillation counting signals by Lysate-based radiodetection technology.Data from the assay component NVS_NR_hER was analyzed into 1 assay endpoint. This assay endpoint, NVS_NR_hER, was analyzed in the positive analysis fitting direction relative to DMSO as the negative control and baseline of activity. Using a type of binding reporter, loss-of-signal activity can be used to understand changes in the binding as they relate to the gene ESR1. Furthermore, this assay endpoint can be referred to as a primary readout, because the performed assay has only produced 1 assay endpoint. To generalize the intended target to other relatable targets, this assay endpoint is annotated to the nuclear receptor intended target family, where the subfamily is steroidal.
Binding assays used specific radioligands (tritiated, iodinated) with non-radioactive competitive displacement ligands in agonist or antagonist protocols (as indicated) and various reference compounds and inhibitors to titrate specific binding to receptors and transporters. Most enzyme assays (CYPs, kinases, phosphatases, proteases, HDACs) used recombinant protein and specific substrates (fluorescence mostly, some colorimetric and radioactive) and inhibitors, followed by a biochemical separation of substrate and product. All assays for the biochemical HTS were initially run in duplicate at a single concentration (10 uM for CYP450 assays and 25 uM for all others). […] Each assay was run with positive and negative controls, and concurrent controls on every plate. The follow-up (secondary) screen tested active chemical-pairs in concentration series, as well as a few additional assays not tested in the primary screen, some selected negative inactives, and several cases re-run in the concentration series for confirmatory purposes.
For `CCN(Cc1cccnc1)C(=O)c1cccc(Cl)c1[C@]1(C)C(=O)N(Cc2ccc(OC)cc2OC)c2ccc(Cl)cc21`, the AC50 was 7.99 µM (active).
Consider `Clc1ccccc1C(c1ccccc1)(c1ccccc1)n1ccnc1`, for which the outcome was inactive.
With `CCOC(=O)O[C@H](C)OC(=O)c1ccc2c(c1)cc(C(=O)NC1CCN(C(C)C)CC1)n2Cc1cc(-c2ccc(Cl)s2)on1`, the outcome was inactive.
On the same count and under the same terms, under `CCCCCCCCOC(=O)c1cc(O)c(O)c(O)c1` stands “inactive”; under `CC[C@H](NC(=O)c1cc(F)ccc1NS(=O)(=O)c1cccc2cccnc12)c1ccccc1`, “inactive”.
As to `CC(C)(C)c1cc(/C=C2\SC(N)=NC2=O)cc(C(C)(C)C)c1O`, the result was inactive.
The same measure, in the same setting: under `O=C(Nc1ccc(Cl)cc1)Nc1ccc(Cl)c(Cl)c1` stands “inactive”.
As to `Cc1oc2c(NC(=O)c3c(Cl)cccc3Cl)cccc2c1C(C)(C)O`, the half-maximal activity concentration (AC50) was 13.6 µM (active).
Turning to `CC(C)(O)c1ccc(CNC(=O)c2cccnc2Oc2ccc3nonc3c2)cc1`, the outcome was inactive.
Regarding `CCCCCCCCN(C)CCCCCCCC`, the call was inactive.
In the case of `CN(C)c1ccc(C(=C2C=CC(=[N+](C)C)C=C2)c2ccc(N(C)C)cc2)cc1`, the call was inactive.
Still for that read-out and setting: as for `CCCOC(=O)c1cc(O)c(O)c(O)c1`, the entry is “inactive”.
Turning to `CN(C[C@@H](CC[N+]12CCC(C3CCCCC3)(CC1)CC2)c1ccc(Cl)c(Cl)c1)C(=O)c1cc(C(F)(F)F)cc(C(F)(F)F)c1`, the AC50 was 33 µM (active).
With `NC(=O)c1nc(-c2cccc(-c3cc(F)ccc3OCC(F)(F)C(F)(F)F)c2)n[nH]1`, the compound was classed as inactive.
For the compound `CCCCCc1ccc(N)cc1`, the compound was classed as inactive.
The same measure, in the same setting: under `c1ccc2ccccc2c1` stands “inactive”; under `CCCCCCCCCCCO`, “inactive”; under `Cc1c2ccccc2c(C)c2c1ccc1ccccc12`, “inactive”.
The same measure, in the same setting: as for `NCc1cccc(C2CCN(C(=O)c3ccc(C#Cc4ccccc4F)o3)CC2)c1`, the entry is “inactive”; as for `Cc1cc(F)ccc1-c1cc(N2CC[C@@H](O)[C@H]2CO)ncc1N(C)C(=O)C(C)(C)c1cc(C(F)(F)F)cc(C(F)(F)F)c1`, “inactive”; as for `CN(C)C(=O)C1(N2CCCCC2)CCN(CC[C@@]2(c3ccc(Cl)c(Cl)c3)CN(C(=O)c3ccccc3)CCO2)CC1`, “inactive”.

The values above are taken from PubChem BioAssay (EPA / NIEHS).
